PubChem BioAssay (NCI)
Several values for one entry are separate records, joined by “and”; a condition that tells them apart may be missing. Equal entries are not always repeated. This is part of a sample that, as a whole, favours compounds with a hit. Of some 83,000 tested, about 20% had one in any assay.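 Cells were grown in 96-well plates and exposed to the test compound at a single concentration for 48 hours; results are reported as percent growth, with values below 10 considered active.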 Unmarked numbers belong to inactive results. Activity calls are given as the source filed them.

Tested on: HL-60(TB) leukemia
Test: NCI-60 one-dose screen, 48 h (100 = growth as untreated, 0 = no growth, -100 = all killed)
Details: 10 µM unless noted

SMILES	growth
C=C1C(=O)O[C@H]2[C@H]1CC/C(COC(=O)NCc1cc3ccccc3[nH]1)=C\CC[C@@]1(C)O[C@@H]21	-51.4% (active)
COc1cc(CSc2nc3ccc(Cl)cc3c(=O)n2Cc2ccccc2)cc(OC)c1OC	14.7%
O=C1C2=C(C(=O)c3ccccc31)C(O)(S(=O)(=O)O)C(O)(S(=O)(=O)O)C1N=CC=CC21 (stereo unspecified)	28.7% and 31.4%
O=C(Nc1cccnc1Nc1ccc(F)cc1)c1cn(Cc2cccc(Oc3ccccc3)c2)nn1	26.3%
Nc1nccc2c1ccn2-c1ccc(NC(=O)Nc2cccc(C(F)(F)F)c2)cc1	117%
O=C1C=CC2(NN=C(c3ccccc3)N2c2ccccc2)c2cccc(O)c21 (stereo unspecified)	29.8%
CC(=O)N(N=Nc1ccccc1)c1cccc2ccccc12	116%
O=C(Nc1cccc(Cl)c1)c1cc2ccccc2cc1O	5.85% (active) and -13.6% (active)
Nc1ccc(N=Nc2ccc(O)cc2)c(N)n1	37%
COc1ccc(-c2n[nH]nc2-c2cc(OC)c3c(c2OC)OCO3)cc1	-23.2% (active)
O=C(O)c1cn(C2CC2)c2cc(N3CCN(C(=O)N(c4ccccc4)c4nc(-c5ccccc5)cs4)CC3)c(F)cc2c1=O	-39.9% (active)
CCN(CC)CCNC(=O)n1cc(-c2ccncc2)c(-c2cc(Cl)cc(OC)c2)n1	78%
COc1ccc(NC(=O)CSc2nc(C)c(C(C)=O)n2-c2ccc(Cl)cc2)cc1	103%
OCCNCCCOc1ccc2ncnc(Nc3ccc(Oc4cccc(C(F)(F)F)c4)c(Cl)c3)c2c1	-31.3% (active)
C=C(C)[C@@H]1CC[C@]2(C(=O)OC)CC[C@]3(C)[C@H](CC[C@@H]4[C@@]5(C)C/C(=C/NC(N)=S)C(=O)C(C)(C)[C@@H]5CC[C@]43C)[C@@H]12	95%
O=C1OC(=O)C2C3CC(c4ccccc43)C12 (stereo unspecified)	112%
C#Cc1nc2ccccc2c(=O)[nH]1	-42.4% (active)
CC(=O)c1c(O)c(C)c(O)c2c1OC1=CC(=O)/C(=C(/C)N)C(=O)C12C (stereo unspecified)	84.4%

SMILES	growth
O=C1c2cccnc2C(=O)c2c1c(C(=O)NCCn1ccnc1)c1ccccn21	0.989% (active)
COc1ccc(-c2nnc(SC/C(=N\O)c3ccccc3)o2)cc1	86.8%
CCOc1ccc(NC(=O)CSc2oc(-c3ccccc3)nc2S(=O)(=O)c2ccc(F)cc2)cc1	65.2%
COc1cc(NS(C)(=O)=O)ccc1Cc1c2ccccc2nc2ccccc12	-2.45% (active)
CN1CCC(c2ccccc2)(c2ccccc2)C(=O)C1	90.8%
COC(=O)[C@]12CC[C@@H](C)[C@H](C)[C@@H]1C1=CC[C@@H]3[C@@]4(C)CC(=O)[C@H](OC(=O)c5ccco5)[C@@]5(C)COC(=C45)C[C@@]3(C)[C@]1(C)CC2	24.6%
CN(C)CCCn1c(=O)c2ccccc2c2ccccc21	63.4%
CC12CCC3c4ccccc4CCC3(CO1)C2 (stereo unspecified)	87.7%
CCC(O)c1ccc(Br)cc1NC(=O)c1cccc(Cl)c1 (stereo unspecified)	-6.38% (active)
O=C(CCCn1c2c(sc3ccccc32)c(=O)n2nnc(-c3ccccc3)c12)NCCc1cnc[nH]1	82.4%
O=C(O)C1(C(=O)O)CCC1.[NH2-].[NH2-].[Pt+2]	103% and 58.7%
Cc1nn(-c2ccc(Cl)cc2)c(=O)n1CCn1cnc2ccccc21	102%
COc1ccc(-c2ccc(-c3ccc(C(=N)N)c(F)c3)s2)cc1	-79.4% (active)
CCN(CC)CCNC(=O)c1c(C)[nH]c(/C=C2\C(=O)Nc3cc(NC(=O)NC(=O)c4ccc(OC)cc4F)ccc32)c1C	95.9%
CCCCCCCCCCCCCCCCCCNC(=O)[C@H]1CSC(c2cccs2)N1 (stereo partly specified)	-67.5% (active)
CC1=C(/C=C/C(C)=C/C=C/C(C)=C/CO)C(C)(C)CCC1	103%
CN(C)c1ccc(Nc2cc(-c3cccc(OC(F)(F)F)c3)nc3ccc(N4CCCC4)cc23)cc1	-15.6% (active)
C#CC[C@@H]1C[C@]2(C)[C@H]3CC[C@@H]4[C@H]5C(C(=C)C)CC[C@]5(C(=O)NCCCN5CCN(CCCN)CC5)CC[C@@]4(C)[C@]3(C)CC[C@H]2C(C)(C)[C@H]1OC(C)=O (stereo partly specified)	-51.6% (active)
